The target of assay [1] is NAD(+) hydrolase SARM1 (Homo sapiens) (UniProt Q6SZW1). In words: SARM1 TIR NADase inhibitors, cell lysate, NAD-Glo luminescence (AID 1508614;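 active = compound whose remaining NAD level is above about 45 nM, limit read from the data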;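 also: higher remaining NAD means stronger inhibition of SARM1 NADase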). Conditions: SAM-TIR HEK293T lysate NADase, at 1 µM, stronger effect = higher value.
The target in assay [2] is Mitogen-activated protein kinase 7 (Homo sapiens) (UniProt Q13164). In words: ERK5 transactivation activators in reporter cells, primary screen, cell-based, HTS (AID 1508626;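 active = luciferase signal above three times the same-plate solvent-only control wells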;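 also: luciferase driven by Gal4-ERK5 fusion binding five Gal4 sites before minimal TATA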). The settings on record: HeLa Gal4-ERK5 transactivation, 18 h, at 5 µM, stronger effect = higher value.
Assay [3] in a line: circadian clock period modulators, cell-based, LOPAC library, luminescence reporter (AID 2774; call rule not given here;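 also: values are relative to mean of DMSO wells on each plate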). Conditions: circadian reporter cells, at 7 µM, actives lie on both sides.
The test system of assay [4] is Hepatitis C virus NS3 helicase. In words: HCV NS3 helicase inhibitors, primary screen, biochemical, fluorescence polarization, LOPAC1280 library (AID 687035; in the data active = inhibition above about 37%). The settings on record: Purified HCV NS3 helicase, Cy5-dT15 ssDNA binding fluorescence polarization; stronger effect = higher value; concentration not given here. A general note: Polarisation of emitted light reports the rotation of a fluorescent probe.

Assay [5] can be described thus: Cy5 fluorescence quenching or enhancement artefacts, artefact control for HCV NS3 helicase inhibitor project, biochemical, LOPAC1280 (AID 687037; call rule not given here). The settings on record: Cy5-DNA-NS3h complex fluorescence interference counterscreen. (The purpose of a counterscreen is to sort out artefacts and off-target activity.)
Assay [6] is described as follows: phospholipid biosynthesis inhibitors in animal cells, primary screen, cell-based, LOPAC library, screen 4 (AID 1347384; call rule not given here). The settings on record: phospholipid biosynthesis inhibition screen, at 10 µM.
Assay [7] is described as follows: viability rescue of complex I mutant cybrids, primary screen, cell-based, galactose medium, ATP luminescence (AID 1645843;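 active = z-score of at least 1.8 in each of two replicates, scored against plate mean and spread of sample wells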;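 also: positive z means more ATP and so rescue of galactose-driven cybrid death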). Conditions: complex I mutant cybrid cells, 72 h, stronger effect = higher value.
Assay [8] is described as follows: liver-stage malaria parasite growth inhibition, primary screen, cell-based, HepG2, luciferase luminescence, HepG2 viability (AID 624349; in the data active = parasite load remaining mostly below about 12%, no sharp cut-off; inactive = mostly above about 10%;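 also: 100% = mean of DMSO negative control wells on the same plate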). Conditions: P. berghei liver stage in HepG2, luciferase luminescence, concentration not given here; parasite load remaining: stronger effect = lower value; viability: measured here: HepG2 viability without parasites.
Assay [9] in a line: LFS_MB_1R medulloblastoma cell growth inhibition, synergistic combos for chromothripsis tumors, cisplatin or BGB combos (AID 1671452).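 Also: cells exposed for 96 hours before readout.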 The settings on record: LFS_MB_1R medulloblastoma cells, stronger effect = higher value.
A short description of assay [10]: CRL2098 osteosarcoma cell growth inhibition, synergistic combos for chromothripsis tumors, BGB or cisplatin IC20 combos (AID 1671454).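 Also: cells exposed for 96 h before readout; 0% = vehicle DMSO and 100% = killing by high DMSO.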 Conditions: CRL2098 osteosarcoma cells, drug combinations, stronger effect = higher value.
A short description of assay [11]: HD-MB03 medulloblastoma cell growth inhibition, synergistic combos for chromothripsis tumors, BGB or cisplatin IC20 combos (AID 1671455; in the data active = inhibition above about 83%;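 also: 0% = vehicle DMSO and 100% = high DMSO as cytotoxic control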). Conditions: HD-MB03 medulloblastoma cells, stronger effect = higher value.
The nature of assay [12]: UWB1.289 ovarian carcinoma cell growth inhibition, synergistic combos for chromothripsis tumors, BGB or cisplatin combos (AID 1671456).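 Also: cells exposed to compound for four days; 0% = vehicle DMSO and 100% = killing by high DMSO.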 Conditions: UWB1.289 ovarian carcinoma cells, stronger effect = higher value.
The nature of assay [13]: LFS_MB_2R medulloblastoma cell growth inhibition, synergistic combos for chromothripsis tumors, cisplatin combos (AID 1671457).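 Also: cells exposed to compound for four days before readout.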 The settings on record: LFS_MB_2R medulloblastoma cells, stronger effect = higher value.
Assay [14] is described as follows: UWB1.289_BRCA1 ovarian cancer growth, cell-based, BGB or cisplatin combinations (AID 1671459). The settings on record: UWB1.289 BRCA1 ovarian carcinoma, drug combinations, stronger effect = higher value.
A short description of assay [15]: human astrocyte viability loss, single and combined drugs, cytotoxicity control for chromothriptic childhood tumor combination screen, cell-based, BGB or cisplatin IC20 combos (AID 1671460).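 Also: cells exposed to compounds for 96 hours before viability readout; 0% = vehicle and 100% = killing control.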 Conditions: Human astrocytes, drug combinations, stronger effect = higher value.
Assay [16] can be described thus: inhibitors of Cryptococcus chitosan production, flow cytometry, Cibacron Brilliant Red staining (AID 1347148; call rule not given here;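 also: compound exposure lasted three days at 37 degrees C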). Conditions: Cryptococcus neoformans chitosan, stronger effect = lower value; at 10 µM unless noted. Background: In flow cytometry, cells or beads pass a laser one at a time.
[17] abbreviates: measured here: combination with BGB IC40, at 0.05 µM.
The mark [18] stands for this setting: measured here: combination with cisplatin, at 0.5 µM.
Where [19] appears, read: measured here: combination with cisplatin, at 5 µM.
[20] abbreviates: measured here: combination with BGB at IC20, at 0.5 µM.
Where [21] appears, read: measured here: combination with cisplatin at IC20, at 0.5 µM.
[22] abbreviates: measured here: combo with BGB at IC20, at 0.5 µM.
Setting [23] is: measured here: combo with cisplatin at IC20, at 0.5 µM.
Where [24] appears, read: measured here: inhibition with BGB combination, at 0.05 µM.
Where [25] appears, read: measured here: inhibition with cisplatin combination, at 0.05 µM.
The mark [26] stands for this setting: BGB combination, concentration series, at 5 µM.
The mark [27] stands for this setting: cisplatin combination, concentration series, at 5 µM.
Where [28] appears, read: measured here: combo with BGB IC20, at 0.5 µM.
Where [29] appears, read: measured here: combo with cisplatin IC20, at 0.5 µM.

Experimental findings from PubChem BioAssay are described below.

Broadly, the inhibition is the drop in the measured response relative to a control, in per cent. By viability is commonly meant a read-out of living cells in per cent, often relative to untreated cells.

The structures appear in SMILES notation. “And” between values parts separate entries of the source, which are not always exact repeats. Identical values can stand only once. The source made the active and inactive calls. Rule as the data show it, unless noted: active = inhibition above about 80%; inactive = the rest.

Chain of NAD(+) hydrolase SARM1 (Homo sapiens) (Q6SZW1 whole entry, looked up, the tested form may be a part): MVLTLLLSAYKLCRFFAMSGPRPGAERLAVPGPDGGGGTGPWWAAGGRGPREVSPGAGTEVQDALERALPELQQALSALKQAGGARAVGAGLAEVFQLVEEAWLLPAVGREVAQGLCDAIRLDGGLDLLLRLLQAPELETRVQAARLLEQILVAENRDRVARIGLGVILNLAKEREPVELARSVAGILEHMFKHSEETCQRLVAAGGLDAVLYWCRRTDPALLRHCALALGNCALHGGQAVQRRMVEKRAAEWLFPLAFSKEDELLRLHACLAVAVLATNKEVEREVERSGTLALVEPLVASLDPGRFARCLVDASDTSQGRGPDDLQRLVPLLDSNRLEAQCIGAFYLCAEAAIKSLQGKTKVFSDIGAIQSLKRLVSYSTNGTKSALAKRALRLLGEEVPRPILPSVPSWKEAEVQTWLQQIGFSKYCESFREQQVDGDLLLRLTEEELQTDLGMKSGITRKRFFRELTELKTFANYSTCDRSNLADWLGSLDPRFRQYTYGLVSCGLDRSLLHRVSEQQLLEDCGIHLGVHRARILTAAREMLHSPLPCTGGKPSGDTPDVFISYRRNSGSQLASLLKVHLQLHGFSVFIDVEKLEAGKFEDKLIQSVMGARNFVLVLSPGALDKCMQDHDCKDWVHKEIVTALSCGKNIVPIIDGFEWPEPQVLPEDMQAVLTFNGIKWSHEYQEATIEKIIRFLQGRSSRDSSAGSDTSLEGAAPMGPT
Chain of Mitogen-activated protein kinase 7 (Homo sapiens) (Q13164 whole entry, looked up, the tested form may be a part): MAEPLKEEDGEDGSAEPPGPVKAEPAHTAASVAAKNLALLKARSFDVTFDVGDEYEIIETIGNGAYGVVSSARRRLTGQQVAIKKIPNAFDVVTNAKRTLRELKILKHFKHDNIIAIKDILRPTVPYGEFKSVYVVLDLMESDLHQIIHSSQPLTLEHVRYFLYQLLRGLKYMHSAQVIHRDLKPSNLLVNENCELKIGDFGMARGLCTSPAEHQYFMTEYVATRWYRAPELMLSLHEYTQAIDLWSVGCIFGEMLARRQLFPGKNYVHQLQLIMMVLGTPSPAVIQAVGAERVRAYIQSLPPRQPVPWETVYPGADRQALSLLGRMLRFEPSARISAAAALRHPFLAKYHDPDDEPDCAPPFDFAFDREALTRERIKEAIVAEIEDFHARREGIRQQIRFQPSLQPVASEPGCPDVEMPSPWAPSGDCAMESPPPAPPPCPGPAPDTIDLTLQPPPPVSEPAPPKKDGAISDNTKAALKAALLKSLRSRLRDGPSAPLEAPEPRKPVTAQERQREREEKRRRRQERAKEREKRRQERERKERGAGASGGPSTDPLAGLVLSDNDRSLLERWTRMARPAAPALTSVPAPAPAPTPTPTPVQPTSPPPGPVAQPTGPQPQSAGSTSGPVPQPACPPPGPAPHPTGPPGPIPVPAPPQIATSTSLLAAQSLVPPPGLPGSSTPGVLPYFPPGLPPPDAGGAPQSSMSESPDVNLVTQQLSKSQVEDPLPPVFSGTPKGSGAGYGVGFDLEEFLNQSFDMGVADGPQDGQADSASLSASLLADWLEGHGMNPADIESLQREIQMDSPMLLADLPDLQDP

For the molecule `CCCCCCCCCCCCCCCC(=O)OC[C@@H](NC(=O)C(Cl)Cl)[C@H](O)c1ccc([N+](=O)[O-])cc1`, the remaining NAD in [1] is 10 nM (inactive). Also, the luciferase signal in [2] was 64 AU (inactive).
On to `Nc1nc2[nH]cc(CCc3ccc(C(=O)N[C@@H](CCC(=O)O)C(=O)O)cc3)c2c(=O)[nH]1`, for which the remaining NAD in assay [1] was 10 nM (inactive).
Regarding `CC1(C)C(=O)N(CCN2CCC(C(=O)c3ccc(F)cc3)CC2)c2ccccc21`, in assay [3], the period change is 0.085 h (inactive). The inhibition in assay [4] is -1% (inactive). In [5], the fluorescence ratio (interference) is 1 (inactive). The molecule was classed as inactive in [6]. The z-score in assay [7] is -1.21 (inactive).
Turning to `C[N+]1(C)[C@@H]2CC(OC(=O)C(O)(c3cccs3)c3cccs3)C[C@H]1[C@@H]1O[C@@H]12` (some centres not stated), in [8], the parasite load remaining was 18% (inactive) and the viability was 66.5%. Further, the z-score in assay [7] was 0.685 (inactive).
Consider `CC(O)C1C(=O)N2C(C(=O)O)=C(SC3CNC(C(=O)N(C)C)C3)C(C)C12` (configuration not stated), for which the z-score in assay [7] was 0.545 (inactive).
Turning to `CC(C)OC(=O)[C@H](C)N[P@](=O)(OC[C@H]1O[C@@H](n2ccc(=O)[nH]c2=O)[C@](C)(F)[C@@H]1O)Oc1ccccc1`, the inhibition in [9] (at 0.5 µM) is -18.8% (inactive); in [9] (setting [17]), -16%; in assay [9] (setting [18]), -13.4%; in [9] (setting [19]) it was -6.21%; in assay [10] (at 0.5 µM) it was -13.4% (inactive); in [10] (setting [20]), 11.7%. The inhibition in assay [10] (setting [21]) is -20.8%; in [11] (at 0.5 µM), -3.62% (inactive); in assay [11] (setting [22]) it was -1.34%; in assay [11] (setting [23]), -5.16%; in assay [12] (at 0.5 µM), 0.46% (inactive); in assay [12] (setting [24]) it was -14.4%. For the same molecule, the inhibition was -6.56% in [12] (setting [25]); -20% (inactive) in [13] (at 0.5 µM); -25% in assay [13] (setting [18]); -21.1% in assay [13] (setting [19]); 0.431% in assay [14] (setting [26]); -0.57% (inactive) in assay [14] (at 0.5 µM). Besides, the inhibition is 20% in assay [14] (setting [27]), 4.95% (inactive) in assay [15] (at 0.5 µM), 12% in [15] (setting [28]) and 8.21% in assay [15] (setting [29]).
Turning to `O=C(O)CO.[NH2-].[NH2-].[Pt+2]`, the inhibition in assay [9] (at 0.5 µM) is -13.7% (inactive); in [9] (setting [17]) it was -19.6%; in assay [9] (setting [18]), -19.7%; in assay [9] (setting [19]), -34.1%; in assay [10] (at 0.5 µM) it was -21.5% (inactive); in assay [10] (setting [20]) it was -45.1%. The inhibition in assay [10] (setting [21]) was 11.3%; in assay [11] (at 0.5 µM) it was -6.84% (inactive); in assay [11] (setting [22]), -6.51%; in [11] (setting [23]) it was -6.47%; in assay [12] (at 0.5 µM), 4.06% (inactive); in assay [12] (setting [24]), -8.1%. The inhibition is -3.04% in assay [12] (setting [25]); -20.3% (inactive) in assay [13] (at 0.5 µM); -13.9% in [13] (setting [18]); -30.3% in assay [13] (setting [19]); -0.864% in assay [14] (setting [26]); -1.6% (inactive) in [14] (at 0.5 µM). Also, the inhibition was 15.4% in [14] (setting [27]), 13.7% (inactive) in assay [15] (at 0.5 µM), 19.5% in [15] (setting [28]) and 18.5% in assay [15] (setting [29]).
Regarding `C[C@]12C=CC(=O)N[C@@H]1CC[C@@H]1[C@@H]2CC[C@]2(C)[C@@H](C(=O)Nc3cc(C(F)(F)F)ccc3C(F)(F)F)CC[C@@H]12`, the remaining NAD in assay [1] was 10 nM (inactive).
For the molecule `NC(N)=Nc1nc(CSCCC(N)=NS(N)(=O)=O)cs1`, in assay [4], the inhibition was -3% (inactive). For the same molecule, the fluorescence ratio (interference) in assay [5] was 1 (inactive). Also, the result in assay [6] was inactive. Also, the z-score in assay [7] is 1.1 (inactive) and 1.27 (inactive).
Regarding `C/C=C1\C2C=C(C)CC1(N)c1ccc(=O)[nH]c1C2` (configuration not stated), the fold fluorescence in assay [16] is 4.5 [at 206.3 µM] (inactive).
